# According to PubChem BioAssay AID449762 (Southern Research Specialized Biocontainment Screening …, 2010):
# Hit rate of the full screen: of about 330,000 compounds, about 1,900 (0.58%) were called active. Roughly 4% stayed inconclusive and do not appear here. These entries were drawn from the full list. Entries with a potency or affinity are not part of this list. Unmarked numbers belong to inactive results. Cut-off read from the data, not from the text of the source: inconclusive = inhibition above about 70% without an active follow-up result; inactive = below that.
# Experiment: M. tuberculosis growth inhibition, HTS (AID 449762);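 note: bacterial growth assessed after seven days of incubation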
# Conditions: M. tuberculosis H37Rv growth inhibition, 7H9 media; at 25 µM; stronger effect = higher value
row,SMILES,inhibition
1,CC1CN=C(Nc2ccccc2)S1 (stereo unspecified),1.32%
2,O=[N+]([O-])c1ccc(C2CN=C(Nc3ccccc3)S2)cc1 (stereo unspecified),0.07%
3,Cc1cc2c(OCC(O)CN3CCCCC3)cccc2[nH]1 (stereo unspecified),-0.02%
4,COc1cc(C(=O)ONC(=O)c2ccc(OC(F)F)cc2)cc(OC)c1OC,0.02%
5,O=C(NCc1ccc(Cl)cc1)C1CCCN(c2cnccn2)C1 (stereo unspecified),3.46%
6,O=C(COc1ccc(S(=O)(=O)N2CCOCC2)cc1Cl)NCCN1CCOCC1,0.71%
7,COc1ccc(-c2csc(-n3ncc(-c4ccccn4)c3N)n2)cc1,1.41%
8,Nc1c(-c2cccs2)cnn1-c1nc(-c2ccc(F)cc2)cs1,-11.5%
9,COc1ccc(-c2n[nH]c(=S)n2CC(C)C)cc1,-17.2%
10,CN(C)CCCN(C(=O)c1ccc(C(=O)c2ccccc2)cc1)c1nc2cc3c(cc2s1)OCCO3,2.4%
11,Cn1cc(C(=O)c2ccccc2C(=O)O)cc1C(=O)C(Cl)(Cl)Cl,1.33%
12,C=CCNC(=S)NNC(=O)c1cccc2ccccc12,-8.25%
13,CN(c1ccccc1)S(=O)(=O)c1ccc(C(=O)OCC(=O)NCc2cccs2)cc1,-2.53%
14,CCN1C(N(C)CCc2cccs2)=N[C@@H](c2ccccc2)C(C(=O)OC)=C1C,-2.75%
15,CCN1C(=O)N[C@@H](c2cccc(C(F)(F)F)c2)C(C(=O)OC)=C1C,-2.1%
16,C=CC[C@@H](Cc1ccc(F)cc1)C(=O)OC[C@H]1CCCN1C(=O)[C@@H](CC=C)CC(=O)N[C@@H](CO)Cc1ccccc1,-0.18%
17,O=C(SCC(O)C(O)CS)c1cccs1 (stereo unspecified),-1.44%
18,COc1ccc(C(=O)NN=C2CCCC2)c(OC)c1,-0.32%
19,O=C(C1CCCCC1)N1CCc2ccccc21,0.1%
20,O=C(C1CCC1)N1CCc2cc(S(=O)(=O)N3CCCCC3)ccc21,-8.32%
21,O=C(Nc1ccncc1)c1cc(-c2cccc(Br)c2)nc2ccccc12,-13.1%

row,SMILES,inhibition
1,CCn1nc(NS(=O)(=O)c2ccc([N+](=O)[O-])cc2)c2cc3cc(C)ccc3nc21,2.04%
2,COc1cccc(C(=O)OC(C)C(=O)Nc2ccc3c(c2)OCO3)c1 (stereo unspecified),-7.8%
3,COc1ccc(-n2nc(C(=O)NCC(=O)N3CCCCCC3)c3ccccc3c2=O)cc1OC,-4.92%
4,COc1ccc(Cn2cnc3c(N)c(C)c(C)cc32)cc1,-12.4%
5,COC(=O)CSc1nc(SCc2ccccc2Cl)nc2c1CCCC2,-6.09%
6,CN(C)c1nc(SCc2ccccc2Cl)nc2c1CCCC2,20.2%
7,CC(C)OC(=O)c1nnn(-c2nonc2N)c1CN1CCCCCC1,-9.91%
8,Cc1ccc(OCc2cc(C(=O)NCCn3cccn3)no2)cc1C,10.8%
9,COc1ccc(C(=O)NC(NC(=S)Nc2ccc(S(N)(=O)=O)cc2)C(Cl)(Cl)Cl)cc1 (stereo unspecified),-5.71%
10,Oc1ccc(C2=CCNCC2)cc1O,-1.15%
11,CN1c2ccc([N+](=O)[O-])cc2N(C)C1(C)c1ccccc1 (stereo unspecified),-1.96%
12,CN1c2ccccc2N(C)C1(C)c1ccccc1,4.29%
13,Cc1cc(/C=C2/SC(=S)N(c3cccc(Cl)c3)C2=O)c(C)n1-c1cccnc1,59.7%
14,Cc1cc(C=C2C(=O)N(C)C(=S)N(C)C2=O)c(C)n1-c1cccnc1,-1.48%
15,COc1cccc(CCc2nnc(CCC(=O)N3CCN(Cc4ccccn4)CC3)o2)c1,-0.82%
16,COc1ccccc1C(=O)c1c(C)c(CCC#N)n2ccccc12,2.58%
17,O=C(COC(=O)C12CC3CC(CC(C3)C1)C2)N1CCN(S(=O)(=O)c2ccccc2)CC1,6.15%
18,CN(C1CCCCC1)S(=O)(=O)c1ccc(SCC(=O)NC(C)(C)C)nc1,-0.68%
19,CN1CCN(Cc2cc(Cl)c3cccnc3c2OC(=O)c2cccs2)CC1,-8.53%
20,CN(C)C(=O)Oc1c(Cl)cc(Cl)c2cccnc12,0.5%
21,CN1C(=O)CC(N2CCN(CCN=CC3=C(O)CC(C)(C)CC3=O)CC2)C1=O (stereo unspecified),9.46%

row,SMILES,inhibition
1,O=C(CS(=O)(=O)Cc1ccccc1)Nc1ccc(Br)cc1F,-10.1%
2,CCOC(=O)c1c(C)n(OC)c2ccc3c(no[n+]3[O-])c12,-8.43%
3,COn1c2c(c3c4no[n+]([O-])c4ccc31)CCCC2,12.5%
4,Cc1ccc2[nH]c(=O)c(CN(CC3CCCO3)C(=O)c3ccncc3)cc2c1 (stereo unspecified),4.74%
5,CCCCCNc1nc(NCCCO)c(C#N)c2c1CN(C)CC2,1.69%
6,CN1CCc2c(C#N)c(N3CCCCC3)nc(NCc3ccccc3)c2C1,8.6%
7,CC(=O)NC(C)(CC(=O)c1ccccc1)c1ccccc1 (stereo unspecified),-8.86%
8,S=C(NCCCN1CCOCC1)N(Cc1ccccc1)Cc1ccccc1,-1.92%
9,C=CCSc1nn2c(=O)c3ccccc3nc2s1,66.1%
10,Cc1ccccc1Nc1nn2c(=O)c3ccccc3nc2s1,4.93%
11,Cc1nc(SCC(C)C)[nH]c(=O)c1Cc1ccccc1,-4.67%
12,O=C(OCc1nnc(-c2ccccc2)o1)c1ccccc1,3.86%
13,O=C(OCc1nnc(-c2ccccc2)o1)c1ccc([N+](=O)[O-])s1,63.8%
14,COc1ccc(OC)c(NC2=NCCCS2)c1,-1.69%
15,COc1ccc(C(CNC(=O)C(=O)NC2CCCCC2)N2CCN(C)CC2)cc1 (stereo unspecified),-12.6%
16,COc1ccc(OC)c(N2Cc3ccccc3C2)c1,3.42%
17,COc1ccccc1CC(=O)N1CCN(c2ccccc2F)CC1,3%
18,COc1ccccc1NC(=O)Nc1nc(CC(=O)NCc2c(F)cccc2F)cs1,29.2%
19,O=C(Nc1cccc(S(=O)(=O)N2CCOCC2)c1)c1cc(=O)[nH]c2ccccc12,-2.49%
